Among the data in PubChem BioAssay are inhibition values, retold here.

The source made the active and inactive calls. How the calls were made is not given here.

In this test the target is Pantothenate synthetase (Mycobacterium tuberculosis (strain ATCC 25618 / H37Rv)) (UniProt P9WIL5). The experiment in a line: Recombinant Mtb pantothenate synthetase (PanC) inhibitors, coupled enzyme, confirmatory (AID 375).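 Further: 0% = full reaction with vehicle and 100% = no enzyme background.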 The following applies: coupled enzyme assay; at 10 µM, active compounds read high.
Pantothenate synthetase (Mycobacterium tuberculosis (strain ATCC 25618 / H37Rv)), sequence (P9WIL5 whole entry, looked up): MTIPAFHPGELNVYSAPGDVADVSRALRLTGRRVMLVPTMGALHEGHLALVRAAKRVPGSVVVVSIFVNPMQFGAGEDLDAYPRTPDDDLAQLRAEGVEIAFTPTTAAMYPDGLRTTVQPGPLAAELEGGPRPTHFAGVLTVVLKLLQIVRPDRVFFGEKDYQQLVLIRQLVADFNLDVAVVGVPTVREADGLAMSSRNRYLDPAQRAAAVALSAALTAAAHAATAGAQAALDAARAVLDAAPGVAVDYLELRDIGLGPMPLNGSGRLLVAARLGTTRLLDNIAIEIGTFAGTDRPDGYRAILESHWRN
Regarding `CC(=O)Nc1c(O)[nH]c2ccccc12`, the inhibition (in general, the change of the read-out against control, counted positive when it falls) is 0% (inactive).

Take `O=C(O)CCc1cc(I)c(Oc2ccc(O)c(I)c2)c(I)c1`: the inhibition was 8% (inactive).

`CCCn1c(=O)c(C(=O)NCc2ccccn2)c(O)c2ccccc21`: the inhibition was 0% (inactive).

Regarding `O=C(CN1C(=O)C2C3C=CC(C3)C2C1=O)NCc1ccc2c(c1)OCO2` (stereo not given), the inhibition was 0% (inactive).

Consider `COc1ccc2c(c1)cc(C(=O)O)n2C`, for which the inhibition is 6% (inactive).

As for `CCN(CC)c1ccc(/C=N/n2nnnc2N)c(O)c1`, the inhibition was 6% (inactive).

Take `NC(=O)c1cc(-c2ccccc2)nc(Oc2ccccc2)n1`: the inhibition was 1% (inactive).

For `O=C(Nc1c(C(=O)NCc2ccco2)cnn1-c1ccccc1)c1ccc(F)cc1`, the inhibition was 2% (inactive).

For the compound `[O-][n+]1onc2c1CCc1nnc(-c3ccccc3)cc1-2`, the inhibition is 0% (inactive).

Regarding `COc1ccc(C(CNC(=O)c2cc(C)oc2C)N2CCOCC2)cc1` (stereo not given), the inhibition was 0% (inactive).

Take `CNC(=O)CSc1nnc(-c2cc3c(C)nn(-c4ccccc4)c3s2)n1C`: the inhibition is 2% (inactive).

Consider `COc1ccc2nc3oc(C(=O)N4CCCCC4)cc3cc2c1`, for which the inhibition was 12% (inactive).

As for `COc1cccc2c1C(=O)c1c(O)c3c(c(O)c1C2=O)C[C@@](O)(C(=O)CO)C[C@@H]3O[C@H]1C[C@H](N)[C@H](O)[C@H](C)O1`, the inhibition was 5% (inactive).

Regarding `Cc1cc(-c2ccccc2)c2nncn2n1`, the inhibition is 3% (inactive).

In the case of `CC(C)c1nnc(NC(=O)Cc2cccs2)s1`, the inhibition is 0% (inactive).

As for `CCOC(=O)C1CCCn2c1nc1sc3c(c1c2=O)CCCC3` (stereo not given), the inhibition is 0% (inactive).

Take `COc1ccc2c(c1OC)C(=O)OC2C1c2c(cc3c(c2OC)OCO3)CCN1C` (stereo not given): the inhibition was 0% (inactive).

Regarding `O=C(NCc1ccco1)C(c1ccco1)N(C(=O)Cn1nnc2ccccc21)c1ccc2c(c1)CCC2` (stereo not given), the inhibition is 0% (inactive).

Turning to `COCCCN1C(=O)C(=O)/C(=C(/O)c2ccc(OCC(C)C)cc2C)C1c1cccnc1` (stereo not given), the inhibition is 0% (inactive).

For the compound `COc1ccc2oc(=O)c(C(=O)N3CCN(c4ccccc4F)CC3)cc2c1`, the inhibition is 0% (inactive).

Regarding `CCNC(=O)CC(=O)Nc1ccccc1C(=O)O`, the inhibition is 0% (inactive).

For the compound `CC(=O)NCCn1c(SCC(=O)NCC2CCCO2)nc2ccccc2c1=O` (stereo not given), the inhibition is 0% (inactive).

Take `CC12CCC(C(=O)N3CCN(C(=O)C45CCC(C)(C(=O)O4)C5(C)C)CC3)(OC1=O)C2(C)C`: the inhibition is 0% (inactive).

Consider `O=C1N=C(N2CCOCC2)CS1`, for which the inhibition is 0% (inactive).

Take `Cc1nn(-c2nc3ccccc3s2)c(C)c1Oc1ccccc1O`: the inhibition was 2% (inactive).

Regarding `CC1(C)Cc2c(C#N)c(SCCC#N)nc(N3CCOCC3)c2CS1`, the inhibition was 0% (inactive).

Turning to `Nc1nc(Nc2ccc(Cl)cc2Cl)nc(C(F)(F)F)n1`, the inhibition is 0% (inactive).

On to `Cn1c(=O)[nH]c(=O)c2c1nc(N1CCc3ccccc3C1)n2CCSc1nc2ccccc2s1`, for which the inhibition is 4% (inactive).

For `CCC(=O)c1ccc(OCC(=O)N2CCc3cc(OC)c(OC)cc3C2)cc1`, the inhibition was 0% (inactive).

For the compound `CCOC(=O)N1CCN(C(=O)C2c3cc(OC)c(OC)cc3C(=O)N3CCc4ccccc4C23)CC1` (stereo not given), the inhibition is 4% (inactive).

As to `O=S(=O)(Nc1cccnc1)c1ccc2c(c1)OCCO2`, the inhibition was 1% (inactive).

For the compound `CCCCC(=O)NCCc1cc2c(C)ccc(C)c2[nH]c1=O`, the inhibition is 0% (inactive).

For the compound `CSc1ccccc1NS(=O)(=O)c1ccccc1`, the inhibition is 3% (inactive).

With `CCn1c(SC)nc2c(c1=O)SC(C)C2` (stereo not given), the inhibition is 0% (inactive).

With `CCCn1c(OC)nc2c1c(=O)n(C)c(=O)n2C`, the inhibition was 0% (inactive).

As for `CCCCOc1ccc(S(=O)(=O)n2c(C)nc3ccccc32)cc1`, the inhibition is 0% (inactive).

Consider `CCN(CC)CCCN1C(=O)C(=O)/C(=C(/O)c2ccc(C)cc2)C1c1ccccn1` (stereo not given), for which the inhibition is 3% (inactive).

As for `Cc1nnc(SCC(=O)Nc2cc(C(F)(F)F)ccc2N2CCOCC2)o1`, the inhibition was 0% (inactive).

For the compound `CCOC(=O)c1cc2c(=O)n3cccc(C)c3nc2n(CCc2ccccc2)c1=N`, the inhibition is 0% (inactive).

`CC(C(=O)NCc1cccnc1)N1C(=O)c2ccccc2C1=O` (stereo not given): the inhibition is 0% (inactive).
